Data as given in the supplement of paper PMC6555819.

Key:
Assay in all cases: PBM binding z-score (relative to random genomic background probes); higher = stronger binding; sequences stand for … in GC…GCGATTGACAGCGTAGAATGAAGG
[1] = test system: FXR:RXRa (NR concentration 270 nM, RXRa partner concentration 90 nM)
Outline: (§1)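 Ligand-free nuclear receptor dimers were bound for 1 h to custom Agilent 4×180K protein-binding microarrays. Detection used antibodies against each partner (one per run). Binding z-scores rest on regression-normalized fluorescence, with random background probes as the reference.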

[2] = test system: LXRa:RXRa (NR concentration 270 nM, RXRa partner concentration 90 nM)
Outline: as §1

[3] = test system: LXRa homodimer (NR concentration 270 nM)
Outline: as §1

[4] = test system: LXRb:RXRa (NR concentration 270 nM, RXRa partner concentration 90 nM)
Outline: as §1

[5] = test system: LXRb homodimer (NR concentration 270 nM)
Outline: as §1

[6] = test system: PPARa:RXRa (NR concentration 270 nM, RXRa partner concentration 90 nM)
Outline: as §1

[7] = test system: PPARg:RXRa (NR concentration 180 nM, RXRa partner concentration 90 nM)
Outline: as §1

[8] = test system: PPARg:RXRa 270nM:90nM, anti-RXR (NR concentration 270 nM, RXRa partner concentration 90 nM)
Outline: as §1

[9] = test system: PPARg:RXRa 30nM:10nM, anti-RXR (NR concentration 30 nM, RXRa partner concentration 10 nM)
Outline: as §1

[10] = test system: PPARg:RXRa 90nM:30nM, anti-RXR (NR concentration 90 nM, RXRa partner concentration 30 nM)
Outline: as §1

[11] = test system: PPARg:RXRa DBDmut IVT, anti-RXR (DBD mutation: RXRa K156A/R161A, NR concentration 270 nM, RXRa partner concentration 90 nM)
Outline: as §1

[12] = test system: PPARg:RXRa IVT, anti-PPARg (NR concentration 270 nM, RXRa partner concentration 90 nM)
Outline: as §1

[13] = test system: PPARg DBDmut:RXRa IVT, anti-PPARg (DBD mutation: PPARg1 K132A/R137A, NR concentration 270 nM, RXRa partner concentration 90 nM)
Outline: as §1

[14] = test system: PPARg DBDmut IVT, anti-PPARg (DBD mutation: PPARg1 K132A/R137A, NR concentration 270 nM)
Outline: as §1

[15] = test system: PPARg homodimer (NR concentration 180 nM)
Outline: as §1

[16] = test system: PXR:RXRa (NR concentration 270 nM, RXRa partner concentration 90 nM)
Outline: as §1

[17] = test system: PXR homodimer (NR concentration 270 nM)
Outline: as §1

[18] = test system: RARa:RXR (NR concentration 270 nM, RXRa partner concentration 90 nM)
Outline: as §1

[19] = test system: RARa homodimer (NR concentration 270 nM)
Outline: as §1

[20] = test system: RARb:RXRa (NR concentration 270 nM, RXRa partner concentration 90 nM)
Outline: as §1

Sequence	PBM binding z-score [1]	PBM binding z-score [2]	PBM binding z-score [3]	PBM binding z-score [4]	PBM binding z-score [5]	PBM binding z-score [6]	PBM binding z-score [7]	PBM binding z-score [8]	PBM binding z-score [9]	PBM binding z-score [10]	PBM binding z-score [11]	PBM binding z-score [12]	PBM binding z-score [13]	PBM binding z-score [14]	PBM binding z-score [15]	PBM binding z-score [16]	PBM binding z-score [17]	PBM binding z-score [18]	PBM binding z-score [19]	PBM binding z-score [20]
CCAAGCAGGCCAGGGTCACTCAAGCATTTCGCTT	2.12	1.76	-0.279	1.95	-0.754	3.07	0.977	1.81	-0.229	0.599	0.264	0.738	-0.543	-1.4	1.53	2.65	-0.14	3.4	0.312	2.61
CCTACTGGGCCATCAGGTCATCGATATCAACGTT	1.37	1.07	0.687	1.38	-0.672	2.79	3.18	3.65	1.59	3.22	4.21	5.09	-0.466	-0.676	1.03	1.5	-0.0162	2.04	-0.0284	2.39
CCTACTGGGCCATCAGGTCATTGAAATCAACGTT	1.33	1.07	1.03	1.45	-0.244	2.74	2.67	3.66	1.23	2.99	4.17	4.91	-0.467	-0.409	0.78	1.25	0.298	1.68	0.289	2.04
ACAGCCAGGTGAGTGAAGGTAACTCAGCTGGACG	0.0409	-0.362	-0.936	-0.925	-1.03	-0.248	0.164	-0.463	-0.822	-0.5	0.411	0.424	-0.718	-0.566	-0.774	-0.607	-0.722	-0.11	-0.431	0.179
CCTCGGTGGACAACAGGAGGTCAGAGCTGCCAGA	0.578	1.81	1.76	1.05	-0.647	1.67	0.123	0.139	-0.911	-0.207	-0.628	0.0551	-1.3	-1.14	0.735	1.53	0.332	1.77	0.503	1.93
TCTTGTATATCAACAGGAGGTTAAGAAAGATCGA	0.413	1.42	0.536	1.16	0.307	1.29	0.477	1.5	3.07	2.27	1.71	0.652	1.56	1.04	0.679	1.2	0.265	1.32	0.86	0.806
TCGAGTAGGTTTCCAATGGGGCATTCAGCTTTCT	0.0114	-0.0745	-0.502	0.0167	-0.0602	-0.255	-0.735	0.178	0.836	0.304	1.53	0.378	-1.11	-0.734	-1.12	-0.503	-1.03	-0.636	-1.26	-0.326
ATACCAAGGGGATCGTGAGGTCGTTGATACTAAC	0.492	0.487	0.291	1.26	-0.272	0.97	0.267	-0.0276	-0.375	-0.365	-0.449	-0.121	-0.0494	0.0346	-0.227	1.68	0.87	1.52	-0.222	0.379
CCTCCTAGGTCAATGGTCAGCTAAAGCAGCTCGC	3.28	2.46	0.212	2.07	0.406	3.53	3.92	5.19	2.32	4.99	3.61	3.53	-0.066	0.119	2.06	1.28	-0.0378	1.98	0.584	3.77
TTACCAAGGTGAAAAGTCGTTGATGCACGCCTTG	0.666	0.719	-0.432	0.311	-0.57	2.25	2.75	4.56	2.5	4.19	1.72	2.64	0.0551	0.367	0.274	0.136	-0.523	0.987	-0.563	1.06
ACTAGCAGGCCAAGTTTGGGTCACTCAGACAAAG	-0.039	0.195	-0.331	0.306	-1.05	1.27	0.233	0.225	-0.237	-0.185	0.651	1.1	-0.577	-0.242	0.405	0.515	-0.504	1.43	-0.139	1.71
GCGACTGGGGCAAAGCAAGTTACCATAAGGTTGG	-0.106	-0.224	-0.376	-0.3	-0.665	0.868	0.964	1.1	-0.269	0.301	4.67	3.4	-0.185	-1.06	0.355	-0.0344	-0.458	0.375	-0.721	0.659
CCTTACGGGTCTCTGACAGGTTATAGCATTTGGA	-0.234	0.159	-0.00475	-0.0139	-0.262	0.166	0.168	0.115	-0.351	-0.00111	0.625	-0.443	-0.515	-0.237	0.678	-0.13	-0.251	0.185	0.262	0.256
CTCGAAAGGTCGTGCTCAGGTGAGTTTACCAAAC	5.01	4.08	0.0619	3.31	0.366	4.6	1.98	3.86	1.67	2.65	0.999	1.89	0.777	0.0952	3.04	3.93	1.33	4.47	0.43	3.79
